{"source": "the supplement of paper PMC8728848", "binders": {"B1": {"name": "Pwp2 (Candida glabrata) (protein)", "chain": "MGSSHHHHHHSSGLVPRGSHMASKNPVELNNVCTFPNDYGRIPGFTVLVGRLGLLISASDYKELLRYPGAFLIATQDTMTTSPNFELTGFPFFTGLYGLTVFPLDLLVELRGYFVPPNSGQYTFTLSDSDDAAIIFLGNPSAFPCGDLQNWPKPSEEDITVTDHLFPSRTLYLIEGVAYPMRIAYYNGIGAGRLNAAFIDPSGTRHTNWEGYIWQYDPCSTCTYS"}}, "test_in_all_cases": "glycan array binding signal (z-score within array); higher = stronger binding", "settings_in_all_cases": "glycan notation: IUPAC condensed, linker removed", "key": {"[1]": {"molecular_target": "Man(a1-2)Man(a1-6)[Man(a1-3)]Man(a1-6)[Man(a1-2)Man(a1-2)Man(a1-3)]Man(b1-4)GlcNAc(b1-4)GlcNAc", "method_in_brief": "(§1)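 The binding signal is a Z-score computed within each array and averaged over linkers. Arrays of the same protein sequence at different concentrations or buffers were also averaged together. Data originate from 3228 arrays in the Consortium for Functional Glycomics database, kept only where the protein sequence was available.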"}, "[2]": {"molecular_target": "Man(a1-3)[Man(a1-6)]Man(a1-6)[Man(a1-3)]Man", "method_in_brief": "as §1"}, "[3]": {"molecular_target": "Neu5Ac(a2-3)Gal(b1-3)GalNAc(b1-3)Gal(a1-4)Gal(b1-4)Glc", "method_in_brief": "as §1"}, "[4]": {"molecular_target": "Neu5Ac(a2-3)Gal(b1-3)GlcNAc(b1-3)Gal(b1-3)GlcNAc", "method_in_brief": "as §1"}, "[5]": {"molecular_target": "Neu5Ac(a2-3)Gal(b1-3)GlcNAc6S", "method_in_brief": "as §1"}, "[6]": {"molecular_target": "Neu5Ac(a2-3)Gal(b1-3)[Fuc(a1-4)]GlcNAc", "method_in_brief": "as §1"}, "[7]": {"molecular_target": "Neu5Ac(a2-3)Gal(b1-3)[Fuc(a1-4)]GlcNAc(b1-3)Gal(b1-3)[Fuc(a1-4)]GlcNAc", "method_in_brief": "as §1"}, "[8]": {"molecular_target": "Neu5Ac(a2-3)Gal(b1-4)GlcNAc(b1-2)Man(a1-3)[Neu5Ac(a2-3)Gal(b1-4)GlcNAc(b1-2)Man(a1-6)]Man(b1-4)GlcNAc(b1-4)[Fuc(a1-6)]GlcNAc", "method_in_brief": "as §1"}, "[9]": {"molecular_target": "Neu5Ac(a2-3)Gal(b1-4)GlcNAc(b1-2)[Neu5Ac(a2-3)Gal(b1-4)GlcNAc(b1-6)]Man(a1-6)[Neu5Ac(a2-3)Gal(b1-4)GlcNAc(b1-2)Man(a1-3)][GlcNAc(b1-4)]Man(b1-4)GlcNAc(b1-4)GlcNAc", "method_in_brief": "as §1"}, "[10]": {"molecular_target": "Neu5Ac(a2-3)Gal(b1-4)GlcNAc(b1-3)Gal(b1-4)GlcNAc(b1-6)[Gal(b1-3)]GalNAc", "method_in_brief": "as §1"}, "[11]": {"molecular_target": "Neu5Ac(a2-3)Gal(b1-4)GlcNAc(b1-6)GalNAc", "method_in_brief": "as §1"}, "[12]": {"molecular_target": "Neu5Ac(a2-3)Gal(b1-4)[Fuc(a1-3)]GlcNAc6S", "method_in_brief": "as §1"}, "[13]": {"molecular_target": "Neu5Ac(a2-3)[GalNAc(b1-4)]Gal(b1-4)Glc", "method_in_brief": "as §1"}, "[14]": {"molecular_target": "Neu5Ac(a2-3)[GalNAc(b1-4)]Gal(b1-4)GlcNAc(b1-3)GalNAc", "method_in_brief": "as §1"}, "[15]": {"molecular_target": "Neu5Ac(a2-6)Gal(b1-4)GlcNAc(b1-2)Man(a1-3)[Neu5Ac(a2-6)Gal(b1-4)GlcNAc(b1-2)Man(a1-6)]Man(b1-4)GlcNAc(b1-4)[Fuc(a1-6)]GlcNAc", "method_in_brief": "as §1"}, "[16]": {"molecular_target": "Neu5Ac(a2-6)Gal(b1-4)GlcNAc(b1-3)Gal(b1-4)GlcNAc(b1-3)[Neu5Ac(a2-6)Gal(b1-4)GlcNAc(b1-3)Gal(b1-4)GlcNAc(b1-6)]GalNAc", "method_in_brief": "as §1"}, "[17]": {"molecular_target": "Neu5Ac(a2-6)Gal(b1-4)GlcNAc(b1-3)Gal(b1-4)[Fuc(a1-3)]GlcNAc(b1-3)Gal(b1-4)[Fuc(a1-3)]GlcNAc", "method_in_brief": "as §1"}, "[18]": {"molecular_target": "Neu5Ac(a2-6)Gal(b1-4)GlcNAc(b1-6)[Gal(b1-3)]GalNAc", "method_in_brief": "as §1"}, "[19]": {"molecular_target": "Neu5Ac(a2-6)Gal(b1-4)GlcNAc6S", "method_in_brief": "as §1"}, "[20]": {"molecular_target": "Neu5Ac(a2-6)GalNAc(b1-4)GlcNAc6S", "method_in_brief": "as §1"}, "Neu5Ac(a2-8)Neu5Ac": {"molecular_target": "Neu5Ac(a2-8)Neu5Ac", "method_in_brief": "as §1"}, "[21]": {"molecular_target": "Neu5Ac(a2-8)Neu5Ac(a2-8)Neu5Ac", "method_in_brief": "as §1"}, "[22]": {"molecular_target": "Neu5Ac(a2-8)Neu5Ac(a2-8)Neu5Ac(a2-3)[GalNAc(b1-4)]Gal(b1-4)Glc", "method_in_brief": "as §1"}, "[23]": {"molecular_target": "Neu5Gc(a2-3)Gal(b1-3)[Fuc(a1-4)]GlcNAc", "method_in_brief": "as §1"}, "[24]": {"molecular_target": "Neu5Gc(a2-3)Gal(b1-4)GlcNAc", "method_in_brief": "as §1"}, "[25]": {"molecular_target": "Neu5Gc(a2-8)Neu5Ac(a2-3)Gal(b1-4)GlcNAc", "method_in_brief": "as §1"}}, "note": "This is one part of a sample in which the strongest signals are shown more often than they occur.", "data": [{"binder": "B1", "values": [{"measurement": "glycan array binding signal (z-score)", "setting": "[1]", "value": -0.467}, {"measurement": "glycan array binding signal (z-score)", "setting": "[2]", "value": 5.45}, {"measurement": "glycan array binding signal (z-score)", "setting": "[3]", "value": -0.307}, {"measurement": "glycan array binding signal (z-score)", "setting": "[4]", "value": -0.269}, {"measurement": "glycan array binding signal (z-score)", "setting": "[5]", "value": -0.456}, {"measurement": "glycan array binding signal (z-score)", "setting": "[6]", "value": 0.549}, {"measurement": "glycan array binding signal (z-score)", "setting": "[7]", "value": 4}, {"measurement": "glycan array binding signal (z-score)", "setting": "[8]", "value": 0.96}, {"measurement": "glycan array binding signal (z-score)", "setting": "[9]", "value": 4.22}, {"measurement": "glycan array binding signal (z-score)", "setting": "[10]", "value": 1.44}, {"measurement": "glycan array binding signal (z-score)", "setting": "[11]", "value": 4.01}, {"measurement": "glycan array binding signal (z-score)", "setting": "[12]", "value": 0.309}, {"measurement": "glycan array binding signal (z-score)", "setting": "[13]", "value": 0.443}, {"measurement": "glycan array binding signal (z-score)", "setting": "[14]", "value": 0.085}, {"measurement": "glycan array binding signal (z-score)", "setting": "[15]", "value": 1.79}, {"measurement": "glycan array binding signal (z-score)", "setting": "[16]", "value": -0.059}, {"measurement": "glycan array binding signal (z-score)", "setting": "[17]", "value": -0.077}, {"measurement": "glycan array binding signal (z-score)", "setting": "[18]", "value": 3.56}, {"measurement": "glycan array binding signal (z-score)", "setting": "[19]", "value": -0.426}, {"measurement": "glycan array binding signal (z-score)", "setting": "[20]", "value": 4.86}, {"measurement": "glycan array binding signal (z-score)", "setting": "Neu5Ac(a2-8)Neu5Ac", "value": -0.04}, {"measurement": "glycan array binding signal (z-score)", "setting": "[21]", "value": -0.203}, {"measurement": "glycan array binding signal (z-score)", "setting": "[22]", "value": 0.537}, {"measurement": "glycan array binding signal (z-score)", "setting": "[23]", "value": -0.072}, {"measurement": "glycan array binding signal (z-score)", "setting": "[24]", "value": 0.982}, {"measurement": "glycan array binding signal (z-score)", "setting": "[25]", "value": -0.437}]}]}
